# Measurements reported in PubChem BioAssay.
# Inconclusive results are not listed. Active and inactive are the calls of the source.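 How the source made its calls, unless noted: active means compounds killing one labelled cell type while sparing the other, by normalised counts and ratio limits, not self-fluorescent; inactive means the rest.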
# Legend:
# [1] = modulation of C. elegans fzo-1 (AID 1259413; call rule not given here;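 further: fzo-1 mutant C. elegans worms in liquid wells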); conditions: C. elegans fzo-1 modulator screen, mean read-out; stronger effect = higher value
# [2] = growth inhibition of DIPG glioma cells, dose response, cell-based, SU-DIPG-XIII, MIPE4.0, CellTiter-Glo, qHTS (AID 1347061; cut-off not given, nearly all actives have AC50 up to about 37 µM;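 further: cells exposed to compound for 48 hours before readout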); conditions: SU-DIPG-XIII viability, CellTiter-Glo ATP luminescence
# [3] = differential killing of epithelial or mesenchymal cells, primary screen, imaging, PC-3E GFP, TEM4-18 mCherry, co-culture (AID 1345086); conditions: imaging cell counts, at 1 µM; for red/green cell ratio (normalised): actives lie on both sides, counts scaled to control wells, 1 = unselective;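 on all read-outs here: cells exposed to compound for 72 h before imaging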;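 on red/green cell ratio (normalised): normalised mesenchymal count divided by normalised epithelial count so high means epithelial killing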
# [4] = growth inhibition of DIPG glioma cells, dose response, cell-based, JHH-DIPG-1, MIPE4.0, CellTiter-Glo, qHTS (AID 1347062; cut-off not given, nearly all actives have AC50 up to about 27 µM); conditions: JHH-DIPG-1 viability, CellTiter-Glo ATP luminescence
# [5] = growth inhibition of DIPG glioma cells, dose response, cell-based, SU-DIPG-XIII, MIPE5.0, CellTiter-Glo, qHTS (AID 1347064; cut-off not given, nearly all actives have AC50 up to about 23 µM); conditions: SU-DIPG-XIII viability, CellTiter-Glo ATP luminescence
# [6] = growth inhibition of DIPG glioma cells, dose response, cell-based, SU-DIPG-IV, MIPE4.0, CellTiter-Glo, qHTS (AID 1347063; cut-off not given, nearly all actives have AC50 up to about 30 µM;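 further: compound exposure lasted 48 hours before the viability readout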); conditions: SU-DIPG-IV viability, CellTiter-Glo ATP luminescence
# [7] = measured here: epithelial PC-3E GFP cell survival
# [8] = measured here: mesenchymal TEM4-18 mCherry cell survival
smiles,measurement,setting,value
CC(C)(C)NC(=O)[C@@H]1CN(Cc2cccnc2)CCN1C[C@@H](O)C[C@@H](Cc1ccccc1)C(=O)N[C@H]1c2ccccc2C[C@H]1O,mean signal,[1],283 (inactive)
same,AC50,[2],1320 nM (active)
COCCc1ccc(OCC(O)CNC(C)C)cc1 (stereo unspecified),red/green cell ratio (normalised),[3],0.71 (inactive)
same,normalised cell number,[3]; [7],1.33
same,normalised cell number,[3]; [8],0.95
Cn1c(=O)c2c(ncn2CCO)n(C)c1=O,red/green cell ratio (normalised),[3],1.06 (inactive)
same,normalised cell number,[3]; [7],0.95
same,normalised cell number,[3]; [8],1.01
CCCCC1C(=O)N(c2ccccc2)N(c2ccccc2)C1=O,red/green cell ratio (normalised),[3],0.97 (inactive)
same,normalised cell number,[3]; [7],1.22
same,normalised cell number,[3]; [8],1.19
CC(C)c1ccc2oc3nc(N)c(C(=O)O)cc3c(=O)c2c1,mean signal,[1],242 (inactive)
same,outcome,[2],inactive
same,outcome,[4],inactive
same,outcome,[5],inactive
Cc1c(N(C)C)c(=O)n(-c2ccccc2)n1C,red/green cell ratio (normalised),[3],0.85 (inactive)
same,normalised cell number,[3]; [7],1.18
same,normalised cell number,[3]; [8],1
C[C@](N)(Cc1ccc(O)cc1)C(=O)O,red/green cell ratio (normalised),[3],0.89 (inactive)
same,normalised cell number,[3]; [7],1.18
same,normalised cell number,[3]; [8],1.05
Cc1ccc(NC(=O)c2ccc(CN3CCN(C)CC3)cc2)cc1Nc1nccc(-c2cccnc2)n1,mean signal,[1],251 (inactive)
same,outcome,[4],inactive
same,outcome,[6],inactive
CCOc1cc(N)c(Cl)cc1C(=O)NCC1CN(Cc2ccc(F)cc2)CCO1 (stereo unspecified),mean signal,[1],261 (inactive)
same,outcome,[2],inactive
same,outcome,[4],inactive
same,outcome,[6],inactive
same,outcome,[5],inactive
CC(C(=O)O)c1ccc2c(c1)[nH]c1ccc(Cl)cc12 (stereo unspecified),red/green cell ratio (normalised),[3],1.13 (inactive)
same,normalised cell number,[3]; [7],1.37
same,normalised cell number,[3]; [8],1.54
CC1CCc2cc(F)cc3c(=O)c(C(=O)O)cn1c23 (stereo unspecified),red/green cell ratio (normalised),[3],1.19 (inactive)
same,normalised cell number,[3]; [7],0.89
same,normalised cell number,[3]; [8],1.05
COc1c2occc2c(OC)c2c(=O)cc(C)oc12,red/green cell ratio (normalised),[3],0.89 (inactive)
same,normalised cell number,[3]; [7],1.07
same,normalised cell number,[3]; [8],0.95
Nc1ccc(S(=O)(=O)Nc2ccc(Cl)nn2)cc1,red/green cell ratio (normalised),[3],1.19 (inactive)
same,normalised cell number,[3]; [7],0.46
same,normalised cell number,[3]; [8],0.54
